# PubChem BioAssay AID504467 (National Center for Advancing Translational Sciences (NCATS), 2011)
# About 7,700 (2.3%) of roughly 330,000 compounds were called active. Where a call stands in place of a potency, no number is given. Not shown: some 26% with an inconclusive outcome. The call rests on the fitted dose curve; in most records, active means well fitted inhibition curve with a large enough effect; inconclusive means small, poorly fitted or top-dose-only effect, or effect the other way; inactive means flat fitted curve, though single readings scatter. The full list was thinned out, with actives kept by preference.
# Assay: qHTS screen for small molecules that inhibit ELG1-dependent DNA repair in human embryonic kidney (HEK293T) cells expressing luciferase-tagged ELG1; further: nearly all actives have a fitted effect of over 55% in size
# Settings: HEK293T ELG1-luciferase reporter, luminescence, 16 h, DNA damage induced by 5-fluorouridine; series mostly up to 46.1 µM
# From the text: NIH Molecular Libraries Probe Production Network [MLPCN] NIH Chemical Genomics Center [NCGC] MLPCN Grant: 1 R03 MH092164-01 Assay Provider: Kyungjae Myung, NHGRI, NIH Keywords: MLPCN, qHTS, NCGC, genotoxicity, cancer Assay Overview: Cancer cells divide rapidly compared to normal cells in the body. During cell division, cancer cells need to duplicate their genome by DNA replication. The failure of genome duplication leads to cancer cells' death. Therefore, inhibitors of DNA replication could specifically kill cancer cells. Based on this concept, many chemotherapeutic agents were developed and have been used to treat cancer patients. However, there are a limited number of agents available in the clinical setting, and some of those that do exist have low efficacy and severe side effects. Therefore, if we can find the compounds that effectively block DNA replication either by directly damaging DNA or by inhibiting other cellular mechanisms, the options for cancer treatment will be broadened. With this in mind, we developed a quantitative high-throughput ELG1-luciferase reporter gene assay. Small molecules that specifically block ELG1 function in response to DNA damage can be identified by monitoring the suppression of luciferase activity. Since ELG1 defines a pathway for repairing DNA damage, agents blocking ELG1 function can be used to sensitize cancer cells to chemotherapeutic agents whose mechanism of action involves the induction of DNA damage.
# Assay Protocol Summary: For genotoxicity screening, 2,000 cells in 4 uL/well were dispensed into white, solid-bottom 1536-well plates using a solenoid-based dispenser. Following transfer of 1 uL 5-Fluorouridine and 23 nL compound or DMSO vehicle by a pin tool, the plates were incubated 16 hr at 37 °C and 5% CO2. 5 ul ONE-Glo (Promega) was then added to each plate and following a 30 min incubation at room temperature, luciferase activity was quantified on a ViewLux CCD-based plate reader.
# Potency means the concentration at half of the fitted maximal effect.
row,SMILES,Potency
1,COc1ccc(S(=O)(=O)N2CN(CCc3ccc(OC)c(OC)c3)c3nc4ccccc4nc32)cc1,inactive
2,O=C(C1CCCN(S(=O)(=O)c2ccccc2)C1)N1CCN(c2ccc(F)cc2)CC1 (stereo unspecified),11.6 µM (active)
3,CCc1cccc(C)c1N1C(=O)CN(Cc2ccccc2)C1=S,inactive
4,O=S(=O)(c1ccc(SCc2ccc(Br)cc2)nc1)N1CCOCC1,inactive
5,Cc1nnc(SCC(=O)Nc2cccc(N)c2)n1-c1ccccc1,inactive
6,COc1cc(OC)c(N2CC(C(=O)Nc3cc(Cl)ccc3N3CCOCC3)CC2=O)cc1Cl (stereo unspecified),inactive
7,CC(=O)c1cccc(NC(=O)c2ccncc2)c1,inactive
8,COc1ccc(CNC(=O)COC(=O)c2sccc2C)cc1OC,inactive
9,O=C(COC(=O)c1ccccn1)NNC(=O)c1ccc(Br)cc1,inactive
10,Cc1ccc(CSCC(=O)N(C)CC(=O)Nc2ccc(C)cc2)cc1,inactive
11,COc1ccccc1NC(=O)c1cc(Cl)nc2ccccc12,inactive
12,Cc1ccc(C)c(OCCC(=O)Nc2cccc(S(=O)(=O)N3CCCC3)c2)c1,inactive
13,COc1ccc(OC)c(NC(=O)c2sc3nc(C)cc(C)c3c2N)c1,inactive
14,COc1ccc(CNC(=O)C(C)n2nc(C)c3c(C)n(-c4ccccc4)nc3c2=O)c(OC)c1 (stereo unspecified),inactive
15,COc1ccc(NC(=O)CN(C)C(=O)c2ccc(COc3ccccc3)o2)cc1,inactive
16,CCOC(=O)c1nc(Nc2ccc(C(=O)OC)cc2)c2ccccc2n1,4.11 µM (active)
17,COc1ccc(S(=O)(=O)N2CCOCC2)cc1NC(=O)CSc1cc(C)ccc1C,inactive
18,Oc1ccc2ccccc2c1C=Nc1ccccc1,inactive
19,O=C(CNCc1cccs1)Nc1cc(S(=O)(=O)N2CCCC2)ccc1Cl,16.4 µM (active)
20,CCCS(=O)(=O)N1CCCC(C(=O)N2CCN(c3ccccc3)CC2)C1 (stereo unspecified),inactive
21,CCN(C(=O)COC(=O)Cc1c(F)cccc1Cl)c1c(N)n(Cc2ccccc2)c(=O)[nH]c1=O,inactive
22,COc1ccc(C(C)(C)C)cc1NC(=O)CCN1C(=O)C2CCCCC2C1=O (stereo unspecified),inactive
23,Cc1ccccc1N1CCN(C2CCCN(C(=O)c3cn4c(C)cccc4n3)C2)CC1 (stereo unspecified),16.4 µM (active)
24,CC(C)Oc1ccc(S(=O)(=O)N2CCOCC2)cc1NC(=O)C1CSC2(C)CCC(=O)N12 (stereo unspecified),inactive

row,SMILES,Potency
1,CCN(CC(=O)NCc1cccs1)S(=O)(=O)c1ccc(NC(C)=O)cc1,inactive
2,Cc1ccccc1N1CCN(C2CCCN(C(=O)c3ocnc3C)C2)CC1 (stereo unspecified),inactive
3,Cc1[nH]c2ccccc2c1CCN(Cc1cccs1)C(=S)NC(C)(C)C,inactive
4,O=C(NC1CCCCC1)C1CCCN(S(=O)(=O)c2cccs2)C1 (stereo unspecified),inactive
5,Cc1ccc(-c2nc(-c3cccnc3)sc2CC(=O)Nc2ccc(C)c(Cl)c2)cc1,16.4 µM (active)
6,Cc1nc(/N=C(\N)NC(=O)NC2CCCCC2)nc2ccccc12,9.2 µM (active)
7,O=C1COc2ccc(C(=O)COC(=O)c3ccccc3Cl)cc2N1,inactive
8,CCCN(CCC)c1ccc(C(O)c2nnc(-c3ccccc3)o2)cc1 (stereo unspecified),20.6 µM (active)
9,O=C(NCC(c1cccs1)N1CCOCC1)c1cc(Cl)ccc1[N+](=O)[O-] (stereo unspecified),inactive
10,CCN(CC(=O)Nc1cc(Cl)ccc1C)C(=O)CSCc1ccccc1,inactive
11,CC1CN(C(=O)c2ccc([N+](=O)[O-])s2)CC(C)O1 (stereo unspecified),inactive
12,CN(CC(=O)Nc1cccc(F)c1)C(=O)C1=COCCO1,inactive
13,COC(=O)c1ccc(CNC(=O)c2ccc(S(=O)(=O)N3CCCCCC3)cc2)cc1,inactive
14,Cc1nc(SCC(=O)NC2CCCCC2C)c(C#N)c(C)c1C (stereo unspecified),inactive
15,CCOC(=O)N1CCN(C(=O)Cn2cnc3ccccc3c2=O)CC1,inactive
16,CCOC(=O)CCCCCC(=O)Nc1ccc2c(c1)CC(=O)N([C@@H](C)CO)C[C@H](C)[C@@H](CN(C)Cc1ccccc1)O2,inactive
17,Cn1nccc1CNC(=O)c1ccnn1C,inactive
18,CCOC(=O)C1CCN(C(=O)Cn2nc(C)c3c(C)n(-c4ccccc4)nc3c2=O)CC1,inactive
19,NS(=O)(=O)c1ccc(NC(=O)COC(=O)c2ccc(Cl)nc2)cc1,inactive
20,O=C(C1CCN(C2CCN(Cc3cccc4c3OCO4)CC2)CC1)N1CCOCC1,inactive
21,CCCc1nc(SCC(=O)N2CCCC2)c2c(=O)n(C)c(=O)n(C)c2n1,inactive
22,COc1ccc(N2CCN(c3ccc([N+](=O)[O-])cc3Cl)CC2)cc1,inactive
23,COc1cccc(CC(=O)Nc2nc(-c3ccc(OC)c(OC)c3)cs2)c1,25.9 µM (active)
24,Cc1ccc(NC(=O)C/C(N)=N/O)cc1Cl,inactive

row,SMILES,Potency
1,CC(C)n1cnc2c(NCc3ccccc3)cc(OCC3CCN(C)CC3)cc21,inactive
2,COc1ccc(CCN(C(=O)COc2ccccc2)c2nc(-c3ccccc3)cs2)cc1OC,23.1 µM (active)
3,COc1ccc(NC(=O)NCCN2CCN(c3ccc(C)cc3)CC2)c(Cl)c1,inactive
4,Cc1cc(Br)ccc1NC(=O)c1sc2ncn(CC(=O)N3CCN(c4ccccn4)CC3)c(=O)c2c1C,inactive
5,Cc1ccc(C(=O)C[n+]2cc(-c3ccccc3)n3c2CCCCC3)cc1,inactive
6,COc1ccc(S(=O)(=O)N2CCCCC2)cc1NC(=O)c1cc([N+](=O)[O-])ccc1N1CCOCC1,inactive
7,Oc1ccc2ccccc2c1N=Nc1nccs1,3.66 µM (active)
8,O=C(c1cccs1)N1CCN(Cc2ccc3c(c2)OCO3)CC1,inactive
9,c1ccc2c(CSCc3nc4ccccc4[nH]3)cccc2c1,inactive
10,N#Cc1ccc(Oc2cc(C(F)(F)F)nc(-c3ccccn3)n2)cc1,inactive
11,NS(=O)(=O)c1ccc(NC(=O)COC(=O)c2cc3ccccc3oc2=O)cc1,inactive
12,COc1ccccc1N1CCN(C(=O)c2cc(-c3ccc(Cl)c(Cl)c3)on2)CC1,inactive
13,C=CCn1c(SCC(=O)NC)nnc1C12CC3CC(CC(C3)C1)C2,inactive
14,COc1cc(-c2noc(C3CCCN(S(=O)(=O)c4cccc(Cl)c4)C3)n2)cc(OC)c1OC (stereo unspecified),20.6 µM (active)
15,CCC(C)n1c(-c2cc(OC)c(OC)c(OC)c2)nc2nc3ccccc3nc21 (stereo unspecified),14.6 µM (active)
16,CCS(=O)(=O)N1CCC(N2CCN(c3ccccc3)CC2)CC1,inactive
17,CN(C)S(=O)(=O)c1cc(NC(=O)CN2C(=O)NC3(CCCc4ccccc43)C2=O)ccc1Cl (stereo unspecified),25.9 µM (active)
18,CCc1nc(Nc2ccc(NC(C)=O)cc2)c2oc3ccccc3c2n1,inactive
19,O=C(/C=C\c1cn(-c2ccccc2)nc1-c1cccs1)N1CCOCC1,16.4 µM (active)
20,COc1ccc2nc3n(c(=O)c2c1)-c1cc(C)ccc1C(=O)NC3Cc1ccc(O)cc1 (stereo unspecified),inactive
21,CCNC(=O)NC(=O)C(C)OC(=O)C1CCN(S(=O)(=O)c2ccccc2F)CC1 (stereo unspecified),inactive
22,CCOCc1c(C(=O)N2CCN(Cc3ccc(Br)s3)CC2)oc2ccccc12,inactive
23,COCCN(Cc1ccccc1)C(=O)Cc1ccc(S(=O)(=O)N2CCOCC2)s1,inactive
24,O=C(CN(CC1CCCO1)C(=O)CNS(=O)(=O)c1ccc(Cl)cc1)NCc1ccccc1 (stereo unspecified),inactive

row,SMILES,Potency
1,CC1CN(S(=O)(=O)c2ccc(C(=O)Nc3sccc3C(N)=O)cc2)CC(C)O1 (stereo unspecified),18.4 µM (active)
2,O=C(Nc1ccc(Br)cn1)C1CCN(S(=O)(=O)c2cccs2)CC1,5.8 µM (active)
3,CSc1ncccc1C(=O)Nc1cccc(S(=O)(=O)N2CCOCC2)c1,inactive
4,C/C=C/c1ccc(OCC(=O)OCC(=O)Nc2c(C)nn(-c3ccccc3)c2C)c(OC)c1,inactive
5,CN(c1ccc(OCC(=O)O)cc1)S(=O)(=O)c1ccc2ccccc2c1,inactive
6,COc1ccc(OC)c(/C(C)=N\NC(=O)c2cc3cc(Cl)ccc3n2C)c1,16.4 µM (active)
7,Cc1ccc(S(=O)(=O)N2[C@@H](c3cccc(Cl)c3)C(C(=O)O)=CC[C@H]2c2ccc(Cl)c(Cl)c2)cc1,inactive
8,CC1CCC(NS(=O)(=O)c2ccc3c(c2)CC(=O)N3)CC1 (stereo unspecified),inactive
9,COC(=O)c1c(NC(=O)c2ccccc2F)sc2c1C(C(=O)OC)CC2 (stereo unspecified),inactive
10,Cc1ccc(-c2nn(-c3ccccc3)cc2C(=O)NCCCN2CCCC2=O)cc1,inactive
11,Cc1noc(/C=C/N(C)C)c1S(=O)(=O)N1CCCC(C(=O)NCc2ccco2)C1 (stereo unspecified),inactive
12,O=C(O)C1CCN(c2ccc([N+](=O)[O-])cc2[N+](=O)[O-])CC1,inactive
13,C=CCSc1nsc(NC(=O)Nc2cccc(C(C)=O)c2)n1,7.3 µM (active)
14,COCCn1c(SCC(=O)Nc2cc(Cl)ccc2OC)nc2c(c1=O)SC(C)C2 (stereo unspecified),25.9 µM (active)
15,Cc1noc(COc2ccccc2OCC(O)CNC(C)(C)C)n1 (stereo unspecified),inactive
16,Cc1cc(C)c(S(=O)(=O)n2cc(C(C)C(N)C(=O)O)c3ccccc32)c(C)c1 (stereo unspecified),inactive
17,CCCc1cc(=O)[nH]c(SCC(=O)Nc2sc3c(c2C#N)CCCC3)n1,inactive
18,CSc1ccccc1C(=O)OCC(=O)N1CCN(C(C)=O)CC1,inactive
19,COC(=O)C1=C(C)NC2=C(C(=O)c3ccccc32)C1c1ccc(-c2ccc(C(=O)O)cc2)o1 (stereo unspecified),20.6 µM (active)
20,COC(=O)c1cc(Oc2ccc(S(=O)(=O)N3CCOCC3)cc2[N+](=O)[O-])cc(C(=O)OC)c1,inactive
21,CCC(CO)Oc1cc(NC(=O)c2ccc(Cl)cc2)c2ncn(C(C)C)c2c1 (stereo unspecified),inactive
22,Cc1c(Cl)c([N+](=O)[O-])nn1Cc1ccc(C(=O)N/N=C\c2cc(Cl)ccc2O)o1,5.17 µM (active)
23,O=C(COC(=O)c1c2c(nc3ccccc13)CCCC2)c1ccc(Br)s1,inactive
24,CCOc1ccc(NS(=O)(=O)c2ccc(C(=O)NCC(c3ccccc3OC)N3CCCC3)cc2)cc1 (stereo unspecified),inactive
